# Unmarked numbers belong to inactive results.
# Tested on: Aedes aegypti larvae
# Experiment: larval motility relative to same well at 0 h (fraction); higher = more motile (less active compound), active = 0.4 or less
# Details: 10 µM
# Procedure, shortened: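 Larvae (Aedes aegypti, hatched in pond salt solution with yeast at 25 °C and taken 18–24 h later) were plated at about 10 per 100 µL well. Compounds at 10 µM in 1% v/v DMSO were imaged with INVAPP at 0, 2 and 24 h, alongside solvent and larvicide controls on each plate. Reported relative motility is each well's score over its own starting score, as a median of three independent larval batches.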
SMILES,larval motility (2 h),larval motility (24 h)
O=c1cc(Nc2ccc3ccccc3c2)[nH]c(=O)[nH]1,0.528,0.778
COc1ccc(C2=CC(c3c(F)cccc3Cl)n3ncnc3N2)cc1 (stereo not drawn),0.637,0.619
O=C(O)c1ccc(-c2ccc(O[C@H]3O[C@H](CO)[C@@H](O)[C@H](O)[C@@H]3O)cc2)cc1,0.798,1.22
O=c1ccc2ncc(=O)n3c2n1CC3CN1CCC(NCc2cc3c(cn2)OCCC3)CC1 (stereo not drawn),0.641,0.964
CCCCc1ccc(S(=O)(=O)Nc2cc(C)on2)cc1,0.511,0.633
CCCCc1ccc(-c2cc(C(=O)O)cc(-c3ccc(Cl)cc3)n2)cc1,0.642,0.563
O=C(/C(=C/c1ccc(Cl)cc1Cl)n1ccnc1)c1ccc(Cl)cc1,0.446,1.04
OC1O[C@H](CSc2ccc(F)cc2)[C@@H](O)[C@H]1O (stereo partly drawn),1.09,1.32
CC1(C)CC(NC(=O)C(=O)Nc2ccc(Cl)cc2)CC(C)(C)N1,0.977,0.896
CCC(C)(C)c1ccc(CC(C)CN2C[C@@H](C)O[C@@H](C)C2)cc1 (stereo partly drawn),0.895,0.765
CCCCc1ccc(-c2nc(C)c(C(=O)OC)s2)cc1,1.33,0.97
NCc1ccc(S(N)(=O)=O)cc1,0.675,0.66
O=c1nc(N2CCN(CC3CCCCC3)CC2)sc2c([N+](=O)[O-])cc(C(F)(F)F)cc12,0.712,1.04
CCc1nc2ccc(Cl)cn2c1C(=O)NCc1ccc(N2CCC(c3ccc(OC(F)(F)F)cc3)CC2)cc1,0.959,0.891
CC(Cc1ccccc1)C(=O)Nc1ccc(Cl)cc1C(=O)O (stereo not drawn),1.32,1.05
CCNC(=O)Nc1cc2c(-c3ccnc(C)c3)ccc(CNC(=O)OC)c2cn1,0.695,0.931
Cc1[nH]c2ccccc2c1CC(=O)N[C@@H](Cc1ccccc1)C(=O)N(C)c1ccccc1,0.963,1.03

SMILES,larval motility (2 h),larval motility (24 h)
C[C@@H](c1nc(-c2ccc(C#N)cc2)cs1)[C@](O)(Cn1cncn1)c1ccc(F)cc1F,0.723,0.498
Nc1nc(O)c2ncn(COCCO)c2n1,0.732,0.823
Clc1cc(Cl)c2c(c1)CCc1ccccc1C2n1ccnc1 (stereo not drawn),0.769,0.987
O=C(NCCN1CCCCC1)c1cccc(C(F)(F)F)c1,0.912,1.4
CC(C)(C)c1cc(CCC(=O)N2CCC2)cc(C(C)(C)C)c1O,0.769,0.774
CCNC(=O)Nc1cc(-c2ccccc2)c(-c2cncc(C(=O)O)c2)cn1,0.236 (active),0.433
Nc1nc(NC2Cc3ccc(F)cc3C2)nc(N2CCCCC2)n1 (stereo not drawn),0.662,0.628
CC(C)Oc1ccc(-n2cnc3cc(/C=C\c4ccc(C(C)(C)O)cc4)ccc32)cc1,0.656,1.03
CCCCN1C[C@H](O)[C@@H](O)[C@H](O)[C@H]1CO,0.87,0.809
COc1ccc(COc2cc3oc(=O)c4cc(C(C)O)ccc4c3cc2OC)cc1 (stereo not drawn),1.02,1.2
CO[C@@]1(NC(=O)Cc2cccs2)C(=O)N2C(C(=O)O)=C(COC(N)=O)CS[C@@H]21,0.909,1.17
O=C(CSc1nnc(Br)n1-c1ccc(C2CC2)c2ccccc12)Nc1ccc(C(=O)O)cc1Cl,0.815,0.894
COc1c(F)c(F)cc2c(=O)c(C(=O)O)cn(C3CC3)c12,0.765,1.08
CCc1nc(N)nc(N)c1C#CCc1ccccc1,0.589,0.658
O=C(CP(=O)(O)O)NCCc1cccc(Oc2ccccc2)c1,2.12,1.06
c1cnc(NCc2ccc(CNc3ncccn3)cc2)nc1,1.23,0.598
c1ccc(-c2nnc3c4ccccc4c(N4CCNCC4)nn23)cc1,0.808,1.34
